# Reference: ChEMBL document CHEMBL1201862, “PubChem BioAssay data set” (2004)
# Out of some 400,000 compounds screened, about 2,100 (0.53%) were called active. Not shown: some 14% with an inconclusive outcome. The sample holds actives, similar compounds and a random draw of the others, so the mix is not that of the screen. The rule behind the calls is not given here.
# Biological target: Ataxin-2 (Homo sapiens) (UniProt Q99700)
# Assay: qHTS for Inhibitors of ATXN expression.
# Format: functional
# Ataxin-2 (Homo sapiens), sequence (Q99700 whole entry): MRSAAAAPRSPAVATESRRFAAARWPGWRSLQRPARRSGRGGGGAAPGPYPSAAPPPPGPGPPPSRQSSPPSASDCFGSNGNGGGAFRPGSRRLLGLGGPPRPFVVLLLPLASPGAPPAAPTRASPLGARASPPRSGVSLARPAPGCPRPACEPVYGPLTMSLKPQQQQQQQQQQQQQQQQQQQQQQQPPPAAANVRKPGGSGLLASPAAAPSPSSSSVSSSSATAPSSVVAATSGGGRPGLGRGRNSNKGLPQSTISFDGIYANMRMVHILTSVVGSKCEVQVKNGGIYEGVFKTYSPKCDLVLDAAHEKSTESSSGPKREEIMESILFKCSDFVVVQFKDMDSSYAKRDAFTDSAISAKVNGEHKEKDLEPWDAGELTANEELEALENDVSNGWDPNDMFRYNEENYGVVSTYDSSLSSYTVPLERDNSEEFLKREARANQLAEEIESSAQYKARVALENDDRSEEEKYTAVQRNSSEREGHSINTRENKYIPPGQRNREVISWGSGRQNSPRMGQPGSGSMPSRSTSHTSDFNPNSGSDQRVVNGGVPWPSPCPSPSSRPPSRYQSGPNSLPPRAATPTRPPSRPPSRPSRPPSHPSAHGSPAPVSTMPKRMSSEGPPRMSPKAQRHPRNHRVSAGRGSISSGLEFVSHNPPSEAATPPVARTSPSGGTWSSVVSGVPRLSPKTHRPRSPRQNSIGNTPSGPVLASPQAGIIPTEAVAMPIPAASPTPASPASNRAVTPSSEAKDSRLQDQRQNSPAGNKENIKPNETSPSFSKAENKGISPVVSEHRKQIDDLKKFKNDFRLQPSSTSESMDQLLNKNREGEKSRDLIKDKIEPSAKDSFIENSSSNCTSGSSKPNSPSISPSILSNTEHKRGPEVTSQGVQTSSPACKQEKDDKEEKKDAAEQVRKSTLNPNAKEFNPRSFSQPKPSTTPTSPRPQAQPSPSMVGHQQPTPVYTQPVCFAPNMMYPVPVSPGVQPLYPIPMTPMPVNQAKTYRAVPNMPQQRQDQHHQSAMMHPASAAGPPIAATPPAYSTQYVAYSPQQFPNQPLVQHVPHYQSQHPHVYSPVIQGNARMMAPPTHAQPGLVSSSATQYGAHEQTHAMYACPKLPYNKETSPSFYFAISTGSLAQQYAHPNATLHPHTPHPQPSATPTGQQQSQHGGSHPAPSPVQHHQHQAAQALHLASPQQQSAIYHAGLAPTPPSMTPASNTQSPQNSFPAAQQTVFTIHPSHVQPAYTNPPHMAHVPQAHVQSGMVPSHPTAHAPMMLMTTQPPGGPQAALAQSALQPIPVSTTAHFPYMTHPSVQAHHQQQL
row,SMILES,Potency
1,CCOc1ccc(C2C(C#N)=C(N)Oc3cc(O)ccc32)cc1OCC (configuration not stated),inactive
2,CCOc1ccccc1NC(=O)Cn1ncc2ccc([N+](=O)[O-])cc21,inactive
3,O=[N+]([O-])c1c(NCCCO)cc(SCc2ccco2)c2nonc12,31.6 µM (active)
4,N=c1c(C(=O)NCC2CCCO2)cc2c(=O)n3ccccc3nc2n1C1CCCCC1 (configuration not stated),inactive
5,O=[N+]([O-])c1cccc(S(=O)(=O)NCC2CC3CCC2C3)c1 (configuration not stated),inactive
6,Cc1ccc2nc(-c3ccncc3)c(NC3CCCCC3)n2c1,inactive
7,O=C(O)c1ccc(CN2C(=O)c3cccc4c([N+](=O)[O-])ccc(c34)C2=O)cc1,inactive
8,C=C1C(=O)[C@]23C[C@H]1CC[C@H]2[C@]1(C)[C@@H](OC(C)=O)CC[C@@](C)(C(=O)O)[C@H]1C[C@@H]3O,11.2 µM (active)
9,COC(=O)Cn1nnnc1-c1nc2cc(C)c(C)cc2nc1O,inactive
10,COc1ccc(CCC(=O)OCC(=O)Nc2ccc(OC)c(OC)c2)cc1OC,inactive
11,O=C(Cn1cc(C(F)(F)F)ccc1=O)NCc1ccc(F)cc1,inactive
12,O=C1CC(c2ccccc2Cl)=NN(c2ncnc3ccccc23)C1=O,inactive
13,COc1ccc(/C=N/N2C(C)CCCC2C)cc1OC (configuration not stated),inactive
14,CCOc1ccc2nc(NCCNC(=O)CC)c(C#N)cc2c1,inactive
15,COc1ccc(OC)c(CN2CCN(Cc3cc(=O)oc4cc(O)ccc34)CC2)c1,inactive
16,Cc1noc(C)c1COC(=O)c1cc(S(=O)(=O)N2CCOCC2)ccc1F,inactive
17,COc1ccc(-c2cc3ccc(O)cc3oc2=O)cc1OC,inactive
18,COCCCn1c(=O)/c(=C\c2ccc(OC(F)F)c(OC)c2)s/c1=C(/C#N)C(N)=O,inactive
19,O=S(=O)(O)c1cc(O)c(N=Nc2ccc(O)cc2O)c2ccccc12,22.4 µM (active)
20,CC(=O)N1CCN(c2ccc(NC(=O)c3cccc(F)c3)cc2)CC1,inactive
21,OCCCc1nc2n(n1)C(c1ccccc1Cl)C=C(c1cccs1)N2 (configuration not stated),inactive
22,Nc1nc(Br)c2ccccc2c1-c1ccccc1,inactive
23,C=C(C)COc1ccc(-c2ncncc2-c2ccc(Br)cc2)c(O)c1,inactive

row,SMILES,Potency
1,CC1=C(C(=O)N2CCCCCC2)CC(CC(=O)NCCCCc2ccccc2)C(=O)N1Cc1ccccc1 (configuration not stated),35.5 µM (active)
2,C/C(=N\NC(=O)c1nc2ccccn2c1C)c1ccco1,inactive
3,Cc1cccc(CS(=O)(=O)c2ncc(Cl)c(C(=O)NCc3ccccc3)n2)c1,31.6 µM (active)
4,Cc1cccc(NS(=O)(=O)c2ccc3nc(O)cc(C(=O)OC(C)C(=O)Nc4ccc([N+](=O)[O-])cc4)c3c2)c1 (configuration not stated),inactive
5,CCN(c1ccccc1)c1nc(=O)c2cccnc2s1,inactive
6,COc1ccc(/C=C2/C(=O)ON=C2C)cc1Br,inactive
7,Cn1c(/C(C#N)=C(\O)c2ccc(Br)s2)nc2ccccc21,inactive
8,CC1(C)C/C(=N\NC(=S)Nc2ccccc2F)c2cc(O)ccc2O1,inactive
9,N#Cc1cnn2c3c(cnc12)C(=O)N1CCc2ccccc2C1C3 (configuration not stated),inactive
10,CCOC(=O)C1=C(C)OC(N)=C(C#N)C1c1cccs1 (configuration not stated),inactive
11,N=c1oc2cc(O)ccc2cc1C(=O)Nc1ccc(Br)cc1,inactive
12,CC(=O)N1N=C2c3ccccc3CCC2C1c1ccc(F)cc1 (configuration not stated),inactive
13,CC1=CC2C(C(O)CC3(C)C2CC(C)C32OCOC23COCO3)C2(C)CC(C=O)=C(O)C=C12 (configuration not stated),15 µM (active)
14,Cc1ccc(C)c(N(C(=O)c2snc(C(N)=O)c2N)C(C(=O)NCC2CCCO2)c2ccc(C)o2)c1 (configuration not stated),inactive
15,CN(CC(=O)Nc1ccccc1Sc1ccccc1)C1CCCCC1,inactive
16,CC1C(=O)N2CCCc3cc(NC(=O)CC(C)(C)C)cc1c32 (configuration not stated),inactive
17,CCCOC(=O)c1ccc(Oc2c(C)n[nH]c2-c2ccc(OCC)cc2O)cc1,31.6 µM (active)
18,CCCCOc1ccc(C(=O)NCCc2ccccc2)cc1,inactive
19,Cc1ccc(OCC(=O)N(Cc2ccco2)C2CCS(=O)(=O)C2)cc1C (configuration not stated),inactive
20,COc1ccc2c(CNCCc3cccs3)c(C(=O)O)n(Cc3cccc(F)c3)c2c1,35.5 µM (active)
21,O=C1c2ccccc2C(Nc2ccc(Cl)cn2)N1c1cccnc1 (configuration not stated),inactive
22,CCOC(=O)c1cc2c(=O)n3ccccc3nc2n(Cc2ccco2)/c1=N/C(=O)c1ccccc1OC,inactive
23,COc1ccc(NC(=O)CON=CC(=O)Nc2ccc(C)cc2)c(OC)c1,inactive

row,SMILES,Potency
1,CCCCC[C@H](O)/C=C/[C@H]1CCC(=O)[C@@H]1CCCCCCC(=O)N1CCCCC1CO (some centres not stated),39.8 µM (active)
2,C[C@@H]1O[C@H](O[C@@H]2[C@H](C)O[C@H](O[C@@H]3[C@H](C)O[C@H](O[C@H]4CC[C@]5(C)[C@@H](CC[C@@H]6[C@H]5C[C@@H](O)[C@]5(C)[C@@H](C7=CC(=O)OC7)CC[C@]65O)C4)C[C@@H]3O)C[C@@H]2O)C[C@H](O)[C@@H]1O,0.224 µM (active)
3,Cc1c(CCC(=O)NCCCN2CCCC2=O)c(=O)oc2cc(O)ccc12,inactive
4,Cc1ccccc1NC(=O)Nc1nnc(Cc2ccc([N+](=O)[O-])cc2)s1,11.2 µM (active)
5,Fc1ccc(C2CC(c3cccs3)=NN2c2ccccc2)cc1 (configuration not stated),inactive
6,COc1ccc(OC)c(/C=C2/Sc3ccccc3C2=O)c1,inactive
7,Cc1csc(SCC(=O)NC(=O)NC(C)(C)C)n1,inactive
8,COc1ccc(C#Cc2c(C=O)n(C)c3ccccc23)cc1,inactive
9,CCCCOc1ccc(Br)cc1/C(C)=N/NC1=NCCN1,22.4 µM (active)
10,COc1ccc(-c2cc3ccc(O)c(CN4CCOCC4)c3oc2=O)cc1OC,inactive
11,CN(C)C(=O)c1cccc(-c2cccc(-c3nc(C(=O)NCc4ccccc4)cc4c3[C@@H](CCO)N([S+]([O-])C(C)(C)C)C4)c2)c1 (some centres not stated),25.1 µM (active)
12,COc1ccc(-c2nc3ncccn3c2Nc2ccccc2)cc1,inactive
13,CC(C)(C)C(=O)NC(=S)NNC(=O)c1sc2ccccc2c1Cl,31.6 µM (active)
14,O=C(OCc1cn([C@H]2CN(CC3CCCCC3)[C@@H](c3ccc(Cl)cc3)C[C@@H]2O)nn1)c1ccccc1,35.5 µM (active)
15,COc1ccc(-c2cc(=O)oc3cc(O)ccc23)cc1,inactive
16,Oc1nc2ccccc2nc1-c1c[nH]c2ccccc12,inactive
17,c1ccc(N=NC2=NN(c3ccccc3)CS2)cc1,7.08 µM (active)
18,CC(C)CN(CC(C)C)C(=O)c1cc2c(=O)n3ccccc3nc2s1,inactive
19,S=C(Nc1ccc2nc(-c3ccccn3)c(-c3ccccn3)nc2c1)N1CCCCCC1,inactive
20,O=C(COc1ccc(Br)cc1)N1CCc2ccccc21,inactive
21,Cc1ccc(CNC(=O)c2cc3c(=O)n4ccccc4nc3n(CC3CCCO3)c2=N)cc1 (configuration not stated),inactive
22,CCCOc1ccc(C2c3c(-c4ccccc4O)n[nH]c3C(=O)N2Cc2cccnc2)cc1 (configuration not stated),35.5 µM (active)
23,O=C(c1cccs1)N1CCC(c2nc(O)c3nnn(Cc4c(Cl)cccc4Cl)c3n2)CC1,inactive

row,SMILES,Potency
1,COC(=O)[C@@H]1C[C@]2(OC(=O)c3ccccc3)C=CC(=O)C[C@@H]2N1C(=O)OCc1ccccc1,25.1 µM (active)
2,CCCCCCSc1cc(-c2nc3cc(C)ccn3c2NCCCC)ccc1OC,35.5 µM (active)
3,CS(=O)(=O)c1nc([N+](=O)[O-])nn1CCCc1ccccc1,39.8 µM (active)
4,CC(C)(C=O)C1=CC(=O)c2ccccc2C1=O,10 µM (active)
5,COC(=O)c1cc(S(=O)(=O)N2CCN(Cc3ccccc3)CC2)cn1C,inactive
6,O=C(/C=C/c1ccco1)Nc1ccc2nc3n(c(=O)c2c1)CCCC3,inactive
7,Cc1ccccc1NC(=O)COc1ccc(Br)cc1C,inactive
8,COc1ccc(NC(=O)c2oc3ccccc3c2NC(=O)COc2ccccc2OC)c(OC)c1,35.5 µM (active)
9,CCCCCc1cc(=O)oc2c(C(CCN3CCCC3)c3cc(OC)c(OC)c(OC)c3)c(OC)cc(OC)c12 (configuration not stated),35.5 µM (active)
10,C=CCNC(=S)N/N=C(\C)c1ccccn1,2.51 µM (active)
11,CN(C)c1nc(NC(C)(C)C)nc(SCC(=O)Nc2ccccc2)n1,inactive
12,COc1ccc(C(=O)Nc2ccc(S(=O)(=O)Nc3onc(C)c3C)cc2)c(OC)c1,inactive
13,COC(=O)c1cc(-n2cccc2)ccc1N1CCOCC1,inactive
14,CCN1C(=O)c2cccc3c(S(=O)(=O)NC(Cc4ccccc4)C(=O)O)ccc1c23 (configuration not stated),inactive
15,CC1=CN2C(=N)/C(=C/c3ccc([N+](=O)[O-])o3)C(=O)N=C2S1,28.2 µM (active)
16,Cc1cccc(NC(=O)c2[nH]cnc2C(=O)N[C@@H](Cc2ccccc2)C(=O)OC(C)(C)C)c1,39.8 µM (active)
17,CCCn1c(CC)nc([N+](=O)[O-])c1S(=O)(=O)c1ccccc1,35.5 µM (active)
18,Cc1cc(/C=C(\C#N)C(=O)NC2CCCCCC2)c(C)n1C,inactive
19,O=S(=O)(c1ccc(Cl)cc1)N(Cc1cccnc1)Cc1cc2ccccc2nc1O,25.1 µM (active)
20,Cc1ccc(S(=O)(=O)c2cc3ccccc3oc2=O)cc1,inactive
21,O=C(NN/C=C1\C(=O)N(c2ccccc2Cl)C(=O)c2ccccc21)c1cccnc1,inactive
22,O=C(NCCO)Nc1ccc2nsnc2c1,inactive
23,COc1ccc(C2C3=C(CC(C)(C)CC3=O)N(C)C3=C2C(=O)CC(C)(C)C3)cc1,inactive
